Most compounds without a hit are left out; they make up all but 31% or so of the library.
CYP2C19 inhib: blockers of cytochrome P450 2C19 activity – biochemical, luminescence, ADME assay, primary screen; P33261; CYP2C19 Supersomes, luciferin-H EGE luminescence, 30 min; inhibition, % at 5 µM; hit rate 21% among 96,000;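 active = CYP2C19 inhibition above a set limit at 5 µM in the primary screen, cut at about 50% in these data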;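 also: plate controls were negative control wells for no effect and 2.5 mM tranylcypromine positive control for full effect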
CYP2C19 activ: human CYP2C19 activators, primary screen, biochemical, luminescence. 96,000 tested, under 10 active. AID 1025, 2008. activation factor at 5 µM. recombinant CYP2C19, luciferin-H EGE luminescence; hits give high values; 0 = fully inhibited enzyme, 1 = untreated enzyme. Cytochrome P450 2C19 (Homo sapiens), P33261;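 active = activation factor of at least 2 at 5 µM in the primary screen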;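 also: 0 = wells with 2.5 mM tranylcypromine and 1 = vehicle-only wells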
CYP2C9 inh: blockers of cytochrome P450 2C9 activity – biochemical, luminescence, ADME assay, primary screen; CYP2C9 Supersomes, luciferin-H conversion; inhibition, % at 5 µM; hit rate 20% among 96,000; AID 777, 2007;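 active = blocking of liver enzyme CYP2C9 beyond about 50% at 5 µM, limit read from the data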
CYP2C9 activ: human CYP2C9 activators, primary screen, biochemical, luminescence. hit rate 1.4% among 96,000. recombinant CYP2C9, luciferin-H conversion; hits give high values; factor 1 = untreated enzyme, 0 = blocked. activation factor at 5 µM. AID 1024, 2008. Cytochrome P450 2C9 (Homo sapiens), P11712;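 active = activation factor of 2 or more for CYP2C9 at a 5 µM dose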;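 also: 0 = sulfaphenazole-blocked wells and 1 = vehicle-only wells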
Starred values were filed as active, the others as inactive.

SMILES	CYP2C19 inhib	CYP2C19 activ	CYP2C9 inh	CYP2C9 activ
Cc1ccc(C(=O)Nc2cccnc2)cc1S(=O)(=O)N1CCOCC1	46.6	0.5	36.2	0.6
COc1cc(CNCC(O)c2ccccc2)ccc1OCc1ccc(Cl)nc1 (configuration not stated)	42.2	0.6	39.0	0.6
CCc1c(C)nc2ncnn2c1N1CCCC(C(=O)NCc2ccc3c(c2)OCO3)C1 (configuration not stated)	29.0	0.7	70.1*	0.3
COc1cc(C(=O)NCCOc2cc(C)cc(C)c2)c(Br)c(OC)c1OC	86.2*	0.1	-7.7	1.1
COc1ccc(NC(=O)CN(c2ccc(C)cc2)S(C)(=O)=O)c(OC)c1	77.6*	0.2	97.5*	0
O=C1CN(C(=O)CCCc2c[nH]c3ccccc23)c2ccccc2N1	50.2*	0.5	7.3	0.9
O=c1c2ccccc2nc(SCc2nc(-c3ccccc3)no2)n1-c1ccc(F)cc1	16.1	0.8	58.6*	0.4
O=C(NCC(=O)N1CCCC1C(=O)O)OC1CCCCC1 (configuration not stated)	12.5	0.9	11.7	0.9
COc1ccc(C2=NN(C(C#N)c3ccc(OC)c(OC)c3)C(c3ccccc3)C2)cc1 (configuration not stated)	41.5	0.6	68.3*	0.3
CCn1cc(C(=O)NCCCN2CCC(C)CC2)c2cc(OC)c(OC)cc2c1=O	-2.5	1	1.0	1
Cc1cccc(/C=C2/SC(=O)N(Cc3ccccc3)C2=O)n1	26.5	0.7	-1.3	1
CCOCCCNC(=O)C1CCN(S(=O)(=O)N2CC(C)CC(C)C2)CC1 (configuration not stated)	-0.9	1	-3.7	1
COc1ccc(OC)c(NC(=O)CSc2nc(C)cs2)c1	84.1*	0.2	53.8*	0.5
COc1cccc(C(=O)N2CCCc3ccccc32)c1	86.8*	0.1	10.2	0.9
Cc1ccc(S(=O)(=O)NC2=NCCC2)cc1	6.8	0.9	-7.6	1.1
CC1CC1C(=O)OCC(=O)NCc1ccccc1Cl (configuration not stated)	87.6*	0.1	8.1	0.9
CCN1CCN(Cc2ccc(NC(=O)Nc3ccccc3OC)cc2)CC1	-5.6	1.1	6.3	0.9
Cc1cc(-c2csc(NC(=O)c3ccc(=O)n(C)n3)n2)c(C)n1CC1CCCO1 (configuration not stated)	8.6	0.9	13.5	0.9
COc1cccc(OCCCN2CCN(S(=O)(=O)c3ccc(NC(C)=O)cc3)CC2)c1	86.0*	0.1	79.9*	0.2

Assay outcomes as filed in PubChem BioAssay.
